# Assay results reported in PubChem BioAssay (EPA / NIEHS).
# Inconclusive results are not listed. Calls of active or inactive are those of the source. Rule for the calls: active = hit-call score of the fitted dose curve at least 0.9, where 1 is the maximum; inconclusive = response in the unintended direction; inactive = score below 0.9.
# Read-out: Cytochrome P450 2B6 (Homo sapiens) (UniProt P20813)
# Assay: CLD_CYP2B6_6hr: CellzDirect (CLD) Gene Expression Assay for xenobiotic metabolism (CYP2B6) at 6 hours (AID 2283677);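 note: actives raise CYP2B6 transcript above DMSO baseline so AC50 marks an inducer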
# Procedure: CLD_6hr is a cell-based, multiplexed-readout assay that uses hepatocyte, a human liver primary cell, with measurements taken at 6 hours after chemical dosing in a 96-well plate.CLD_CYP2B6_6hr is one of 16 assay component(s) measured or calculated from the CLD_6hr assay. It is designed to make measurements of mRNA induction, a form of inducible reporter, as detected with chemiluminescence signals by Quantitative Nuclease Protection Assay (qNPA) technology.Data from the assay component CLD_CYP2B6_6hr was analyzed at the endpoint, CLD_CYP2B6_6hr, in the positive analysis fitting direction relative to DMSO as the negative control and baseline of activity. Using a type of inducible reporter, gain-of-signal activity can be used to understand changes in the reporter gene as they relate to the gene CYP2B6. Furthermore, this assay endpoint can be referred to as a primary readout. To generalize the intended target to other relatable targets, this assay endpoint is annotated to the cyp intended target family, where subfamily is xenobiotic metabolism.
# Human hepatocyte cultures were treated daily for two consecutive days with fresh dosing solutions containing appropriate concentrations of the 320 ToxCast chemicals (chemical identities were blinded to CellzDirect and other ToxCast collaborators), vehicle control (0.2% DMSO), and positive control inducers as summarized in Table 1. Due to the large number of treatment groups and chemicals examined, the ToxCast chemicals were divided into two groups (spanning two independent cultures of hepatocytes from separate donor preparations (Hu778: ToxCast plates 1 and 2; Hu776: ToxCast plates 3 and 4). Each preparation of human hepatocyte cultures was treated with respective vehicle control, medium only control, set of six positive controls/reference chemicals for the five hepatic receptor pathways, and a subset of eight of the ToxCast chemicals (indoxacarb, pyrithiobac-sodium, norflurazon, cyhalofop-butyl, methomyl, thiram, acetochlor, and propiconazole). These replicate data, coupled with internal replicates designed within the blinded ToxCast chemical library, provided additional data to evaluate interindividual differences between hepatocyte preparations and their potential impact on chemical profiles.Cell morphology and integrity were evaluated using phase-contrast microscopy as an indicator of hepatocyte cell health (Tyson & Green, 1987). Cultures for each treatment group (i.e., media, vehicle [0.2% DMSO], positive control inducers [multiple concentrations], and the ToxCast chemicals [multiple concentrations]) were observed and cell morphology was assessed relative to vehicle control cultures at each harvest time point (0, 6, 24, or 48 h). […] Images were evaluated at the conclusion of the study to assess changes in cell integrity and account for the effects of chemical exposure on uncharacteristic changes in concentration-dependent gene expression profiles. The results from these determinations of apparent cytotoxicity were annotated (yes/no) alongside the corresponding qNPA data for reference.At the conclusion of each treatment period, hepatocyte cultures (96-well) were washed with 1 volume of HBSS, lysed by addition of 25 ul ArrayPlate lysis buffer (HTG, Tucson, AZ), and 70 ul/well of Denaturation Oil, denatured by incubation at 95C for 10 min, and frozen at approximately -70C until analysis by nuclease protection assay (qNPA) (Roberts et al., 2007). For qNPA analysis, cell lysates were thawed at 50C for approximately 30 min, qNPA probes were added, and samples were incubated at 95C for 10 min to begin the detection process by denaturing the target RNA, dissociating the duplexes and secondary structure hybridization. At the conclusion of the hybridization period, S1 nuclease reagent was added to each sample to digest all nonprotected nucleotides at 50C for 60-90 min. […]
SMILES,outcome,AC50
OCCOc1ccccc1,inactive,
C[C@H]1[C@H](c2ccc(Cl)cc2)SC(=O)N1C(=O)NC1CCCCC1,,3090 nM (active)
CC(C)(C)C(O)/C(=C\c1ccc(Cl)cc1Cl)n1cncn1 (stereo not given),,733 nM (active)
Clc1ccccc1-c1nnc(-c2ccccc2Cl)nn1,,0.4 nM (active)
CNC(=O)/C=C(\C)OP(=O)(OC)OC,inactive,
O=S1OCC2C(CO1)C1(Cl)C(Cl)=C(Cl)C2(Cl)C1(Cl)Cl (stereo not given),,1240 nM (active)
COC(=O)c1ccccc1S(=O)(=O)NC(=O)N(C)c1nc(C)nc(OC)n1,inactive,
Cc1cc(C)nc(NC(=O)NS(=O)(=O)c2ccccc2C(=O)OC2COC2)n1,inactive,
COP(=O)(OC)OC=C(Cl)Cl,,1890 nM (active)
COP(=S)(OC)Oc1ccc(SC)c(C)c1,,4740 nM (active)
CN1CSC(=S)N(C)C1,inactive,
CCCN(CCC)c1c([N+](=O)[O-])cc(C(F)(F)F)cc1[N+](=O)[O-],,1270 nM (active)
CCN(CC)C(=O)SCc1ccc(Cl)cc1,,1840 nM (active)
O=C(O)COc1ccc(Cl)cc1Cl,,44.8 nM (active)
CCC(C)(NC(=O)c1cc(Cl)c(C)c(Cl)c1)C(=O)CCl (stereo not given),,3170 nM (active)
CNC(=O)Oc1ccccc1OC(C)C,,3210 nM (active)
O=C(O)CCCOc1ccc(Cl)cc1Cl,inactive,
Cc1[nH]c(=O)n(C(C)(C)C)c(=O)c1Cl,inactive,
CCOc1nc(NC)nc(NC(=O)NS(=O)(=O)c2ccccc2C(=O)OC)n1,inactive,
CC(C)(C)C(O)C(Oc1ccc(Cl)cc1)n1cncn1 (stereo not given),,656 nM (active)

SMILES,outcome,AC50
COc1cc(OC)nc(NC(=O)NS(=O)(=O)c2cc(NC=O)ccc2C(=O)N(C)C)n1,inactive,
CCC(C)(C)C(=O)OC1=C(c2ccc(Cl)cc2Cl)C(=O)OC12CCCCC2,inactive,
COc1nn(CSP(=S)(OC)OC)c(=O)s1,,2940 nM (active)
CCOC1Oc2ccc(OS(C)(=O)=O)cc2C1(C)C (stereo not given),,2550 nM (active)
CCOCN(C(=O)CCl)c1c(C)cccc1CC,,1660 nM (active)
CCS(=O)(=O)c1cccnc1S(=O)(=O)NC(=O)Nc1nc(OC)cc(OC)n1,,11300 nM (active)
O=C(O)C(F)(F)C(F)(F)C(F)(F)C(F)(F)C(F)(F)C(F)(F)C(F)(F)F,inactive,
CNC(=O)CSP(=S)(OC)OC,,3110 nM (active)
O=[N+]([O-])/N=C1\NCCN1Cc1ccc(Cl)nc1,inactive,
CC(C)OC(=O)Nc1cccc(Cl)c1,,6860 nM (active)
CC(C)N(C(=O)COc1nnc(C(F)(F)F)s1)c1ccc(F)cc1,,14700 nM (active)
CC1(c2ccc(Oc3ccccc3)cc2)OC(=O)N(Nc2ccccc2)C1=O (stereo not given),,1880 nM (active)
CCC(C)Nc1c([N+](=O)[O-])cc(C(C)(C)C)cc1[N+](=O)[O-] (stereo not given),,1530 nM (active)
O=S(=O)(O)C(F)(F)C(F)(F)C(F)(F)C(F)(F)C(F)(F)C(F)(F)C(F)(F)C(F)(F)F,inactive,
CC[C@H](C)[C@H]1O[C@]2(C=C[C@@H]1C)C[C@@H]1C[C@@H](C/C=C(\C)[C@@H](O[C@H]3C[C@H](OC)[C@@H](O[C@H]4C[C@H](OC)[C@@H](O)[C@H](C)O4)[C@H](C)O3)[C@@H](C)/C=C/C=C3\CO[C@@H]4[C@H](O)C(C)=C[C@@H](C(=O)O1)[C@]34O)O2 (tested in a mixture with another compound),inactive,
O=[N+]([O-])c1c(Cl)c(Cl)c(Cl)c(Cl)c1Cl,,20000 nM (active)
O=C(NC(=O)c1c(F)cccc1F)Nc1ccc(OC(F)(F)C(F)OC(F)(F)F)c(Cl)c1 (stereo not given),inactive,
CNC(=O)Oc1cccc(N=CN(C)C)c1,inactive,
Oc1cc(Cl)ccc1Oc1ccc(Cl)cc1Cl,inactive,
COP(=S)(OC)Oc1ccc([N+](=O)[O-])cc1,,916 nM (active)
